Source: PubChem BioAssay AID686978 (National Center for Advancing Translational Sciences (NCATS), 2013)
In all, about 420,000 compounds went through this assay and about 64,000 (15%) were called active. Another 27% or so got no clear call; they are omitted. These entries were drawn from the full list. A number with no mark means an inactive call. The call rests on the fitted dose curve; in most records, active means well fitted inhibition curve with a large enough effect; inconclusive means small, poorly fitted or top-dose-only effect; inactive means flat fitted curve, though single readings scatter.
On the % scale 0 is the no-effect control and ±100 the full control effect; potency means the concentration at half of the fitted maximal effect.

Test: qHTS for Inhibitors of human tyrosyl-DNA phosphodiesterase 1 (TDP1): qHTS in cells in absence of CPT; further: nearly all actives have a fitted effect of over 55% in size
Settings: DT40 Tdp1-/- hTDP1 cells, no CPT, ATP luminescence, 48 h; activity change, negative = growth inhibition: at 46.2 µM (top of the series)
Procedure, shortened: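 Growth kinetics read by CellTiter-Glo luminescence after ≥48 hr at 37 °C. Cells: DT40 Tdp1-/- stably carrying human TDP1, 400 per well, compound exposure in the absence of CPT (DMSO vehicle).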
For `Cc1cccc(NC(=O)CSc2nc3c(c(=O)[nH]2)CCC3)c1C`, the “activity change, negative = growth inhibition” value was -22.3%.
In the case of `Cc1ccc(CNC(=O)COc2ccc3c(c2)CCC3)cc1`, the “activity change, negative = growth inhibition” value is reported as -13.2%.
With `CC1=C(C(N)=O)C(c2ccc(Br)cc2)n2ncnc2N1` (configuration not stated) the “activity change, negative = growth inhibition” value was -12.6%.
With `Cc1ccc(C(=O)O)cc1S(=O)(=O)NCC1CCCO1` (configuration not stated) the “activity change, negative = growth inhibition” value was -3.24%.
In the case of `CCC(C)NCC(=O)Nc1ccc([N+](=O)[O-])cc1C(=O)Nc1ccccc1F` (configuration not stated), the “activity change, negative = growth inhibition” value is reported as -23%.
For `COc1cccc(NC(=O)CS(=O)(=O)c2cn(CC(=O)N3CCOCC3)c3ccccc23)c1`, the “activity change, negative = growth inhibition” value was 0.349%.
For `COc1ccc(-c2onc3ccc(C(C)=O)cc23)cc1`, the “activity change, negative = growth inhibition” value was -13.7%.
In the case of `CCC(=O)c1ccc(OCC(O)Cn2nc(C)c(C(C)=O)c2C)cc1` (configuration not stated), the “activity change, negative = growth inhibition” value is reported as -0.93%.
For `COc1cc(OC)c2ccc(=O)oc2c1C(CCN1CCN(c2ccccc2)CC1)c1ccc2c(c1)OCO2` (configuration not stated), the Potency was 16.4 µM (active).
With `CCOC(=O)C1CCN(C(=O)C2CCN(S(=O)(=O)N3CCCC3)CC2)CC1` the “activity change, negative = growth inhibition” value was -12.4%.
For `CCNC(=O)CN(c1ccc(C)cc1)S(=O)(=O)c1ccc(SC)cc1`, the “activity change, negative = growth inhibition” value was -23.1%.
For `COCCNc1ncnc2c1ncn2[C@H]1CN(Cc2ccc(OC)cc2)C[C@@H](CO)O1`, the “activity change, negative = growth inhibition” value was -11.2%.
In the case of `O=C(c1cc2cc(F)ccc2[nH]1)N1CCN(c2ccc(F)cc2)CC1`, the “activity change, negative = growth inhibition” value is reported as 7.44%.
In the case of `CC(=O)c1ccc(N2CCN(C(=O)C3CCN(S(=O)(=O)c4ccc5c(c4)CC(C)N5C(=O)C4CC4)CC3)CC2)cc1` (configuration not stated), the Potency is reported as 4.11 µM (active).
With `COC(=O)[C@@]1(Cc2ccc(F)cc2)[C@H]2c3cc(C(=O)N(C)C)n(CCc4c[nH]c5ccc(OC)cc45)c3C[C@H]2CN1C(=O)c1ccccc1` the Potency was 23.1 µM (active).
With `CN(C(=O)c1ccccn1)c1nnc(-c2ccccn2)s1` the “activity change, negative = growth inhibition” value was -6.67%.
In the case of `CC1CC(C)CN(CCCNC(=O)c2csc3c2CCCCC3)C1` (configuration not stated), the “activity change, negative = growth inhibition” value is reported as -2.49%.
In the case of `Cc1nn(-c2ccccc2)c(Cl)c1/C=N/NC(=O)c1nn(C)cc1[N+](=O)[O-]`, the “activity change, negative = growth inhibition” value is reported as -28.7%.
With `COc1ccc(CNC(=O)C2CCN(S(=O)(=O)N3CCOCC3)CC2)cc1` the “activity change, negative = growth inhibition” value was -3.42%.
With `CC(=O)c1cccc(NC(=O)c2nc(-c3ccccc3)n(-c3cccc(C)c3)n2)c1` the Potency was 10.3 µM (active).
With `CCOc1cc(/C=N/NC(=O)c2ccc(CSc3nncn3C)cc2)ccc1OCC(=O)N1CCOCC1` the “activity change, negative = growth inhibition” value was 13.3%.
With `CCc1nc2ccc(C(=O)Nc3cc(-c4ccccc4)ccc3OC)cn2c1N(CC)CC(=O)N(C)C` the Potency was 11.6 µM (active).
In the case of `Cc1oc2ncn(CC(C)C)c(=O)c2c1C(=O)N1CCN(c2ccccc2F)CC1`, the “activity change, negative = growth inhibition” value is reported as -26.2%.
In the case of `CC1CCC(NC(=O)CN(C)S(=O)(=O)c2ccc3c(c2)c(=O)n(C)c(=O)n3C)CC1` (configuration not stated), the “activity change, negative = growth inhibition” value is reported as 1.05%.
For `Cc1ccc(C(=O)c2ccc(N3CCN(C)CC3)c([N+](=O)[O-])c2)cc1`, the Potency was 23.1 µM (active).
In the case of `CCN(CC(=O)N1CCCC1)S(=O)(=O)c1ccc(F)cc1`, the “activity change, negative = growth inhibition” value is reported as 6.24%.
With `Cc1cccn2c(CNCC(C)Oc3cccnc3)c(C(=O)N3CCOCC3)nc12` (configuration not stated) the “activity change, negative = growth inhibition” value was 30%.
In the case of `CCCc1ccc(C(=O)COC(=O)CN2C(=O)NC3(CCCCC3C)C2=O)cc1` (configuration not stated), the “activity change, negative = growth inhibition” value is reported as 13.5%.
For `N#Cc1cccc(CSc2ncnc(N)n2)c1`, the “activity change, negative = growth inhibition” value was -16.2%.
With `COc1cccc(/C=C/c2ccc3ccccc3n2)c1OC(C)=O` the Potency was 16.4 µM (active).
For `CC1(C(=O)NCc2cccc3ccccc23)CCN1Cc1ccc(-c2ccccc2)o1` (configuration not stated), the Potency was 13 µM (active).
With `CCOc1ccc(-n2c(C)nc3c(cnn3-c3ccc(C)cc3)c2=O)cc1` the Potency was 5.8 µM (active).
With `O=C(COC(=O)c1ccccc1O)NCc1ccco1` the “activity change, negative = growth inhibition” value was 25.6%.
For `Cc1ccc(C(=O)NC(=S)Nc2ccc3[nH]c(=O)[nH]c3c2)cc1C`, the “activity change, negative = growth inhibition” value was 3.34%.
In the case of `CC(=O)NCCC(=O)Nc1nc(-c2ccc3c(c2)OCCO3)cs1`, the “activity change, negative = growth inhibition” value is reported as -6.56%.
In the case of `COc1ccc(CCNC(=O)NS(=O)(=O)c2ccc(C)cc2)cc1OC`, the “activity change, negative = growth inhibition” value is reported as -5.03%.
With `CC(=O)c1cccc(NC(=O)C2CCCN2S(=O)(=O)c2cccc3nsnc23)c1` (configuration not stated) the “activity change, negative = growth inhibition” value was -1.49%.
With `Cc1ccc(N/C=C/C(=O)c2ccccc2)cc1C` the “activity change, negative = growth inhibition” value was -14%.
With `N/C(=N\OC(=O)CCC1CCCCC1)c1ccccn1` the “activity change, negative = growth inhibition” value was -21.2%.
In the case of `CNCCCOc1cc2nc(N3CCCN(C)CC3)nc(NC3CCN(C)CC3)c2cc1OC`, the “activity change, negative = growth inhibition” value is reported as -29.4%.
In the case of `CCc1nnc(NC(=O)CSc2nc3c(c(=O)n2-c2ccccc2OC)SCC3)s1`, the “activity change, negative = growth inhibition” value is reported as -17.8%.
With `COC(=O)C[C@@H]1C=C[C@@H](NC(=O)c2ccc3c(c2)OCO3)[C@@H](CO)O1` the “activity change, negative = growth inhibition” value was -10.5%.
In the case of `O=C(Nc1cccc(-c2cscn2)c1)C1CCN(Cc2ccsc2)CC1`, the “activity change, negative = growth inhibition” value is reported as -8.03%.
With `CCC(CC)NC(=O)CSc1nnc(-c2c[nH]c3ccccc23)o1` the “activity change, negative = growth inhibition” value was -25.7%.
With `CN(c1ccccc1)S(=O)(=O)c1ccc(Cl)c(C(=O)OCC(N)=O)c1` the “activity change, negative = growth inhibition” value was -29.5%.
For `NC(=O)CSc1c[nH]c2ccccc12`, the “activity change, negative = growth inhibition” value was -5.76%.
With `COc1cc(S(=O)(=O)Nc2ncn[nH]2)ccc1Cl` the “activity change, negative = growth inhibition” value was 0.0265%.
In the case of `CCCCN(C(=O)/C=C/c1ccco1)c1c(N)n(CC(C)C)c(=O)[nH]c1=O`, the “activity change, negative = growth inhibition” value is reported as -3.29%.
In the case of `CCOc1ccc(NC(=O)c2cc(C)nc3ccccc23)cc1`, the “activity change, negative = growth inhibition” value is reported as -0.374%.
With `CCCCc1nnc(NC(=O)CS(=O)(=O)Cc2ccccc2)s1` the “activity change, negative = growth inhibition” value was -15.5%.
In the case of `CC(C)(C)C(=O)Cn1c(NCCO)nc2ccccc21`, the “activity change, negative = growth inhibition” value is reported as -3.49%.
With `Cn1cccc1C1(C(F)(F)F)NCCNC1=O` (configuration not stated) the “activity change, negative = growth inhibition” value was 2.55%.
